# Laboratory results: ChEMBL document CHEMBL3988442, “University of Dundee, Small-Polar-MMV Screening Library” (2021)
# Among all 53,000 compounds or so, about 900 (1.7%) showed an effect of 50% or more. Shown is part of a subset that was picked to be rich in strong results.
# Tested on: Mycobacterium tuberculosis
# Experiment: Cornell - Phenotypic assay to identify agents that inhibit growth of Mycobacterium tuberculosis
# Format: functional
# Set-up: scale not given: direction of the effect not stated beside the values
# Conditions: 10 mM as filed; unlikely as a test dose
row,Structure (SMILES),Percent Effect [%]
1,Cc1cc(CN(C)C(=O)CN2CCCCCC2=O)no1,6.807
2,COC(=O)C(NC(=O)c1ccc(NC2CC2)nc1)c1ccccc1 (stereo not given),107
3,Cc1ccc(NS(=O)(=O)c2cnn(Cc3ccccc3)c2)c(C(=O)O)c1,-25.98
4,COc1cccc(-c2cccc(-c3ccn(CC4COCCO4)n3)c2)n1 (stereo not given),-2.003
5,CCCc1nc(N2CCCCC2)c2c(n1)c(C)nn2CC,-11.73
6,COc1c(C)cnc(CN(C)C(=O)c2cccc(NC(N)=O)c2)c1C,25.72
7,CNc1nc2c(s1)C(c1ccccc1F)CC(=O)N2 (stereo not given),-4.667
8,CN(C)C[C@@H]1C[C@@H]2CN(C(=O)Cc3cccs3)CC[C@@H]2N1C,-13.85
9,O=C(O)c1ccccc1-c1cnc(CNC(=O)C2CCOCC2)nc1,-26.12
10,O=C(NCCc1cccc(F)c1)C1(n2cnnn2)CCCCC1,18.95
11,CC(=O)N1CCCC1c1nc(C)c2c(n1)N(Cc1ccccn1)CCC2 (stereo not given),-10.82
12,Cc1cc(C2CCCN2CCCc2nc3ccccc3o2)on1 (stereo not given),56.86
13,O=S(=O)(NCCNc1cc(-n2cccn2)ncn1)c1cccs1,-21.67
14,N#Cc1cccc(S(=O)(=O)N2CCCCC2C(N)=O)c1 (stereo not given),15.32
15,COC(=O)c1occc1Cn1cc(Br)cn1,-5.91
16,COc1cccc(OC)c1CN1CC(=O)N(c2ccc(C)cc2)CC1C (stereo not given),67.79
17,CCCn1nnc(NCc2ccc(-c3ccc(Br)cc3)o2)n1,31.95
18,O=C(O)C(F)(F)F.O=C(c1ccc(F)cc1)N1C[C@@H]2CCN(c3cccnc3)C[C@@H]2C1,-2.234
19,CNC(=O)c1cn[nH]c1C1CCN(Cc2cn(C)nc2C)C1 (stereo not given),-22.18
20,NC(=O)C1CCCN(c2ccc(CNC(=O)c3cnsn3)cc2)C1 (stereo not given),-38.73
21,CC(=O)N1CCCC1CCc1ccnc(-c2cncnc2)c1 (stereo not given),56.86
22,Cc1cccc2c1CCN(c1cc(N3CCCC3CO)ncn1)C2 (stereo not given),67.12

row,Structure (SMILES),Percent Effect [%]
1,CCS(=O)(=O)N1CC(c2nc(-c3ccsc3)no2)C1,-31.96
2,Cc1ncc2c(n1)CCCC2NC(=O)c1ccc(Cn2cccn2)cc1 (stereo not given),-3.537
3,CN(C)[C@@H]1CN(Cc2cccnc2)C[C@H]1c1cn(C)c2ccccc12.Cl,6.134
4,O=C(Cn1ccnc1)N1C[C@@H]2CC[C@H](Oc3ccccc3F)[C@@H]2C1,-34.19
5,Cc1ccc(CN2CCc3onc(C(=O)NCCN(C)C)c3C2)o1.O=C(O)C(F)(F)F.O=C(O)C(F)(F)F,6.093
6,Cc1nnc(-c2cccc(C#N)c2)n1C1CCN(C(C)C)C1=O (stereo not given),5.61
7,Cc1nc(Nc2nncs2)cc(C2CCCN2C)n1 (stereo not given),-51.01
8,Cc1cc(C)nc(N2CCC(C(=O)O)(n3ccc(C(C)(C)C)n3)CC2)n1,67
9,CNC(=O)COc1ccc(CNCc2c(C)nn(C)c2N(C)C)cc1,-6.953
10,Cc1cccc(-c2noc(CN3CC(n4cc(C)cn4)C3)n2)c1,51.38
11,COC(=O)[C@@H]1Cc2c[nH]c3cccc(c23)[C@H](CC(C)C)N1,105.3
12,Cc1cn([C@@H]2CC3(CCNCC3)OC[C@@]2(C)O)c(=O)[nH]c1=O,56.73
13,CN(C)c1nccc(C2CCN(c3ncccn3)CC2)n1,38.24
14,CC(C)n1nccc1C(=O)N1CCC(c2nnsc2S(C)(=O)=O)CC1,12.35
15,c1ccc(-c2cc(CN3C[C@H]4CC[C@H]3C4)on2)cc1,18.4
16,COCCS(=O)(=O)c1ncc(CN(C)C)n1Cc1ccccc1,5.309
17,Cn1cc(-c2c(C#N)c(N)nc3c2CCc2[nH]ccc2-3)cn1,95.48
18,CN(Cc1ccco1)C(=O)Nc1cc(C(F)(F)F)c[nH]c1=O,-17.34
19,O=C(O)C(F)(F)F.O=C([C@H]1CC[C@@H]2[C@@H](CCN2C2CCOCC2)O1)N1CCOCC1,0.461
20,c1ccc2sc(CN3CCCC3c3noc(C4CC4)n3)nc2c1 (stereo not given),50.21
21,Cc1cc(C)nc(Nc2nccnc2C2CCCN(CCO)C2)n1 (stereo not given),54.85
22,Cc1cc(-c2cc(N)c(=O)n(CC(=O)NCC3CCCCC3)n2)c(C)o1,-31.85

row,Structure (SMILES),Percent Effect [%]
1,CCOCc1cnc2n1CCN(C(=O)c1ccccc1)C2C (stereo not given),-22.66
2,CCOc1cccc(C2CC(=O)NCc3nc(N4CCCC4)sc32)c1 (stereo not given),-20.96
3,O=C(NCCn1ccnc1)c1cccc(Br)c1,9.854
4,CC(=O)Nc1ccc(Oc2cc(C)nc(C3CCCNC3)c2)cc1.Cl (stereo not given),31.88
5,CCn1ncc2c1CCCC2NCc1cccc2c1OCO2 (stereo not given),-8.826
6,COc1ccc(F)c(-c2ncccc2NC(=O)C(C)C)c1,-36.39
7,CC(C)Oc1cccc(C(O)CNC(=O)CCc2ccncc2)c1 (stereo not given),31.72
8,CCOc1cccc(NC(=O)c2cc(C)on2)n1,7.843
9,O=C(O)C(F)(F)F.O=C(c1c[nH]cn1)N1CCOCC2(C1)CN(c1ccccc1)C(=O)CO2 (stereo not given),29.26
10,Cc1cc(CN2CCN(Cc3ccc(C#N)cc3F)CC2)no1,-3.509
11,CC(=O)Nc1nc(C(=O)NCc2ccc(N3CCCCC3)cc2)cs1,-6.079
12,COC(=O)CNC(=O)C(C)Oc1ccccc1C(F)(F)F (stereo not given),-2.134
13,CNC(=O)CN1CCOCC12CCN(C(=O)c1ccc(C)cc1)CC2.O=C(O)C(F)(F)F,15.73
14,O=C(CNc1cc(-n2cnnn2)ccc1F)NCc1ccccc1,76.98
15,Cn1cccc1C(=O)N1CCC2(CC1)COC(COc1ccccn1)C2.O=C(O)C(F)(F)F (stereo not given),9.973
16,Cc1csc(CN2C[C@@H]3COC[C@]3(C(=O)NCc3ccco3)C2)n1,99.79
17,CN(C)[C@H]1CCN(c2nc(C(C)(C)C)nc3c2cnn3C)C1,15.83
18,CCOC(=O)CC(c1ccc(OC)c(OC)c1)c1c(O)n[nH]c1C (stereo not given),17.75
19,CCOC1CCN(C(=O)c2c(Cl)c3ccccc3n2C)CC1,55.05
20,CCN(CC)c1ccc(NS(=O)(=O)c2cnn(C)c2)cn1,9.807
21,Cc1occc1C(=O)Nc1ccnc(OC2CCOC2)c1 (stereo not given),6.262
